Out of some 290,000 compounds screened, about 3,000 (1%) were called active. Cut-off read from the data, not from the text of the source: active = inhibition mostly above about 36% (no sharp cut-off); inactive = mostly below about 34%. The full list was thinned out, with actives kept by preference.
Assay: NOD1 signaling inhibitors, primary screen, cell-based, luminescence, uHTS (AID 1578);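 note: HEK-293T reporter cells stimulated with the NOD1 agonist gamma-tri-DAP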
Conditions: NOD1-driven NF-kB luciferase reporter cells, at 4 µM, stronger effect = higher value

inhibition, inactive:
CC(=O)Nc1cccc(C(=O)/C=C/c2ccc(C)cc2)c1 34.7%
Cc1c(C)c2ccc(O)c(CN3CCN(C)CC3)c2oc1=O 2%
O=C(N=C1SC2CS(=O)(=O)CC2N1c1ccc(OC(F)(F)F)cc1)C1CC1 (stereo not given) -27.3%
Oc1ccc(Cc2ncc(C(F)(F)F)cc2Cl)cc1 5.6%
CCOc1ccc2nc(SCC(=O)NC(=O)C(C)C)sc2c1 -13.9%
CCCCC(CCCC)=N/N=C/c1c(O)n(CC)c2cc(C3=NNC(=O)CC3)ccc12 -49.6%
Cc1ccc(C(=O)C(C)N2C(=O)NC(C)(c3ccccc3)C2=O)cc1 (stereo not given) -36.5%
COCCNC(=O)c1cc2cc3ccc(OC)cc3nc2o1 4.6%
CN1CCN(C(=S)Nc2ccc(Oc3ccccc3)cc2)CC1 6.6%
CCc1noc(C)c1C(=O)Nc1ccccc1C(C)(C)C 38.7%
COC(=O)c1sc(=S)n(Cc2ccccc2)c1C 5%
CN(C)S(=O)(=O)c1cccc(NC(=O)c2cnccn2)c1 -27.8%
COc1ccc(N2CC(C(=O)Nc3ccccc3C(=O)NC3CC3)CC2=O)cc1 (stereo not given) -5.8%
CS(=O)(=O)N(CCCC(=O)N1CCCCCC1)c1cccc(Cl)c1 0.2%
COc1ccc2[nH]c(=O)c(CN(Cc3cccnc3)C(=S)NCC3CCCO3)cc2c1 (stereo not given) -30.3%
CCc1cc2c3c(c1)C(C)CC(C)(C)N3C(=O)C2=O (stereo not given) -3.6%
CCOC(=O)c1c(C)oc2c1C(=O)c1ccccc1C2=O -38.5%
COc1ccc(C)cc1Nc1n[n+](-c2ccccc2)c(-c2ccc(NC(C)=O)cc2)s1 -19%
O=C(Nc1ccc(S(=O)(=O)Nc2nccs2)cc1)c1ccc(F)cc1 -13.9%
CC(Sc1nnc(N)s1)C(=O)Nc1ccc(N2CCOCC2)cc1 (stereo not given) -20.5%
CCOc1ccccc1C(=O)N(Cc1sccc1C)C1CCS(=O)(=O)C1 (stereo not given) -17.4%
Cc1ccc2nc(-c3cc(-c4ccccc4)no3)cn2c1 -4.9%
CC(C)(C)OC(=O)N1CCC(CC2CC(c3cccc(Br)c3)=NO2)(C(=O)NCC2CCCCC2)CC1 (stereo not given) -0.4%
CC(C)CC(NC(=O)C1CCC(C)CC1)C(=O)N1CCN(c2ccccn2)CC1 (stereo not given) 0.1%
c1coc(-c2nc(-c3ccncc3)no2)c1 -24.6%
N#Cc1ccccc1NC(=O)COC(=O)c1ccc(F)cc1F 2.3%
COc1cc(OC)cc(C(=O)N[C@H](C(=O)OCC(=O)Nc2ccc(F)c(F)c2)C(C)C)c1 -11.6%
CCOC(=O)CN(c1ccccc1C)S(=O)(=O)c1ccc(Cl)cc1 21.3%
Cc1cc(C(=O)Nc2nnc(C(F)(F)F)s2)cs1 -7.7%
Cc1ccc2c(=O)cc(C(=O)NC3CCS(=O)(=O)C3)oc2c1 (stereo not given) -12%
CCOC(=O)CC1C(=O)NCCN1C(=O)COc1ccc(C(C)(C)C)cc1 (stereo not given) -17.7%
O=C(O)c1ccc(-c2ccc(Cl)cc2Cl)o1 -54%
COc1cc2ncnc(Nc3ccc4c(c3)OCO4)c2cc1OC 16.8%
S=C(NC1CCCC1)NC1CCCC1 2.9%
COc1ccc(-c2[nH]ncc2CN(C)Cc2cccnc2)c(OC)c1 -16.3%
S=c1nc(-c2ccccc2)[nH]c2ccccc12 -26.9%
Cc1ccc(Cl)cc1N1CCN(S(=O)(=O)c2ccc3[nH]c(=O)ccc3c2)CC1 5.1%
COC(=O)C1=C(C)NC(=O)NC1c1cn(-c2ccccc2)nc1-c1cccs1 (stereo not given) -21.3%
CCN1CCN(Cc2ccc(NC(=O)c3ccc(C)c(NC(=O)c4cccc5[nH]ccc45)c3)cc2C(F)(F)F)CC1 -0.1%
COc1ccc(C(=O)n2cnc3ccccc32)cc1 -10.8%
CNCCCC1Sc2ccccc2Oc2ccccc21 (stereo not given) -31.7%
CC(=O)OC(C(=O)NC1CCCCC1)c1ccccc1F (stereo not given) -33.2%
CCN(CCCNC(=O)c1c(C)cc(=O)oc1C)c1ccccc1 8.4%
COc1cccc(-n2cnc3sc(C)cc3c2=O)c1 -25.1%
CCc1ccc(N/C(SCc2cccc(F)c2)=C(/C#N)C(=O)NCc2ccco2)cc1 3.2%
CCn1c(-c2ccccc2)c(C(=O)O)c2ccccc21 -1.6%
COc1ccc(S(=O)(=O)C(C#N)c2nc3ccccc3nc2N2CCCC(C)C2)cc1 (stereo not given) -10.7%
O=C(CCC(=O)Nc1ccccc1Cl)NNC(=S)Nc1ccccc1C(F)(F)F -30.7%
COc1cccc(-c2ccc(NC(=O)C3CCCN(CCCn4cccn4)C3)cc2)c1 (stereo not given) -32.8%
N#C/C(=C(/O)CCl)c1nc(-c2ccccc2)cs1 -4.2%
Cc1ccc(C(=O)NNC(=S)NC(=O)c2ccc(Cl)cc2)cc1 31.1%
C/C(=N\NC(=O)C1CC1)c1ccc(C(C)(C)C)cc1 -39.6%
O=c1cc(N2CCN(c3ccc(F)cc3)CC2)[nH]c(=O)n1Cc1ccc(F)cc1 -13%
N#Cc1c(-c2ccccc2)nc(SCc2ccc(Cl)cc2)[nH]c1=O -2.4%
Cc1ccc(CSC2=NCCN2S(=O)(=O)c2ccccc2)cc1 -6%
Cc1cc(=O)[nH]c(N=N/C(=N/Nc2ccccc2C)c2ccccc2)n1 45.2%
Cc1cccc(Nc2ncnc(N)c2[N+](=O)[O-])n1 28.6%
Fc1ccccc1/C=N/NC(=S)Nc1ccc(Cl)cc1Cl -13.3%
CN(C(=O)COC(=O)/C=C/c1ccc(C(F)(F)F)cc1)C1CCS(=O)(=O)C1 (stereo not given) -16.9%
CN(C)CCCC(=O)c1ccc2c(c1)OCO2 -10.8%
O=C(NNS(=O)(=O)c1ccccc1)c1ccc(F)cc1 -11.4%
CC(=O)N1N=C(c2ccco2)CC1c1cccs1 (stereo not given) -6.4%
COCCNC(=O)COc1ccc(Oc2ccccc2)cc1 -26.6%
Cc1c(C(=O)NN2CCOCC2)oc2c1ccc1ccccc12 -35.1%
Clc1ccc(COn2c(-c3ccc(Cl)cc3)nc3ccccc32)cc1 -31.8%
Cc1cc(N2CCN(C)CC2)nc2ccc(NC(=O)CCC(=O)NCCC(C)C)cc12 -10.6%
O=C1NC(=O)C2C1C(c1ccccc1)N1C3C(=O)NC(=O)C3C(c3ccccc3)N21 (stereo not given) 6.2%
CCOC(=O)Cc1[nH]nc2c1C(c1ccsc1)C(C#N)=C(N)O2 (stereo not given) -16.3%
COc1cc(OC)cc(-c2nnc(SCC(=O)Nc3cccc(C(=O)O)c3)s2)c1 -32.1%
Cc1cc(C(C)(C)C)ccc1OCCCCN1CCCC1 -74.5%
Cc1cc(Cl)c(S(=O)(=O)N2CCCC2)cc1OCC(=O)NC1CCCCC1 28.5%
Cc1ccc(NC(=O)Cn2nnc3ccccc32)c(C)c1 -16.7%
CCC(Oc1ccccc1OC)C(=O)N1CC(=O)Nc2ccccc21 (stereo not given) 29%
Cc1cc(C(=O)Nc2ccccn2)cs1 -53.4%
CCCCOc1ccc(-c2ncc(C(=O)O)c(C)n2)cc1 -62%
CCNC(=S)N/N=C/c1cn(Cc2ccc(F)cc2)c2ccccc12 10.8%
Cc1ccc(/C=[N+](/[O-])C2SC(=S)N(C)C2(C)C)cc1 (stereo not given) -10.5%
COc1ccc(/C=N\NC(=O)c2ccccc2)cc1COc1ccc(F)cc1 39.2%
CCn1cc([N+](=O)[O-])c(C(=O)N2N=C(c3ccc(Cl)c(Cl)c3)CC2c2ccccc2O)n1 (stereo not given) -14.7%
O=C1c2ccccc2-c2c1cccc2C(=O)N1CCCCC1 -12.6%
O=c1cc(NS(=O)(=O)c2ccccc2)nc(SCc2ccc(Cl)cc2)[nH]1 -1.1%
O=C(NNc1cc(Cl)ccc1Cl)C1CCC1 -7.1%
O=C(/C=C/c1ccccc1)Nc1sc2c(c1C(=O)O)CCC2 -2.6%
Cc1ccc(C(=O)Nc2nnc(S(=O)(=O)N3CCCCCC3)s2)cc1 -23.3%
C/C(=C\c1ccccc1)C(=O)Nc1cc(C)on1 -6.1%

inhibition, active:
CCOc1cccc(CNc2ccc(O)cc2)c1OCc1ccccc1Cl 39.2%
O=c1o[nH]c(-c2ccccc2)c1N=Nc1c(F)cccc1Cl 37%
C=CCN=C1NN=C(c2cc(C)n(CCOC)c2C)CS1 88.5%
N#C/C(C(N)=O)=c1/ccc2c(c1)N1C3=C(CCCC3)CC3CCCCC31N=2 (stereo not given) 86.2%
O=S(=O)(Nc1nc2ccccc2nc1Nc1cccc(S(=O)(=O)N2CCCCC2)c1)c1ccccc1 98.4%
CC(C)(C)c1ccc(CN2C3=NCCCN3c3ccccc32)cc1 112%
CCCOc1ccc(/C=C/C(=O)Nc2ccc([N+](=O)[O-])cc2)cc1 76.6%
Cc1ccc(NC(=O)c2cc(-n3cnnc3)ccc2Cl)c(C)c1 63.4%
Cc1ccc(C(=O)CSc2nc(-c3ccccc3)cc(=O)[nH]2)cc1 64.8%
CCCCCCCn1c(NC(=O)CC)nc2ccccc21 109%
COc1cccc2c1C(=O)c1c(O)c3c(c(O)c1C2=O)C[C@@](O)(C(=O)CO)C[C@@H]3O[C@H]1C[C@H](N)[C@H](O)[C@H](C)O1 78.6%
CC(=O)Nc1ccccc1NC(=O)c1ccccc1-c1ccccc1 73%
CCOc1ccc(CCNC(=O)c2cc3sccc3n2CC)cc1OCC 49.7%
CCn1c2ccccc2c2cc(C3C(C#N)=C(N)Oc4n[nH]c(COC)c43)ccc21 (stereo not given) 54.9%
Oc1c(Br)cc(Br)cc1C=NCc1ccc(F)cc1 64.2%
